Measured values reported in the antibiotic and cytotoxicity screens of Wong et al. (2023).
Among all 39,000 compounds or so, about 1,500 (3.8%) were called active. The entries come from a sample that favours actives as a whole.

Tested on: HSkMC (human skeletal muscle cells)
Assay: cytotoxicity call (relative viability < 0.9)
Conditions: 10 µM

| Compound | cytotoxicity call |
| --- | --- |
| C[C@H]1CN([C@@H](C)CO)C(=O)Cc2cc(NC(=O)Nc3ccc(C(F)(F)F)cc3)ccc2O[C@H]1CN(C)Cc1ccncc1 | inactive |
| Cc1noc(C)c1NC(=O)Nc1ccc2c(c1)C(=O)N([C@H](C)CO)C[C@@H](C)[C@H](CN(C)C(=O)Nc1c(C)noc1C)OCCCC[C@@H](C)O2 | inactive |
| Cc1ccc(S(=O)(=O)Nc2ccc3c(c2)CC(=O)N([C@H](C)CO)C[C@H](C)[C@@H](CN(C)Cc2ccc(-c4ccccc4)cc2)O3)cc1 | inactive |
| O=C(O)Cc1cccc(OCCCN(Cc2cccc(C(F)(F)F)c2Cl)CC(c2ccccc2)c2ccccc2)c1 | inactive |
| C[C@@H]1CCCCO[C@H](CN(C)C(=O)NC2CCCCC2)[C@H](C)CN([C@H](C)CO)C(=O)c2cc(NC(=O)Nc3ccc(F)cc3)ccc2O1 | inactive |
| C=CCNC(=O)[C@@H]1[C@H]2C(=O)O[C@H](c3ccccc3)[C@H](c3ccccc3)N2[C@H](c2ccc(OCCO)cc2)[C@@]12C(=O)N(C(=O)OCCOC)c1ccc(C#Cc3ccc(OC)cc3)cc12 | inactive |
| Cc1cc(-c2ccc(N=Nc3ccc4c(S(=O)(=O)[O-])cc(S(=O)(=O)[O-])c(N)c4c3O)c(C)c2)ccc1N=Nc1ccc2c(S(=O)(=O)[O-])cc(S(=O)(=O)[O-])c(N)c2c1O.[Na+].[Na+].[Na+].[Na+] | active |
| C[C@@H]1CCCCO[C@@H](CN(C)S(=O)(=O)c2ccc(Cl)cc2)[C@H](C)CN([C@@H](C)CO)C(=O)c2cc(NC(=O)Nc3ccc(C(F)(F)F)cc3)ccc2O1 | inactive |
| CNC(=O)Nc1ccc(-c2nc(N3C[C@H]4CC[C@@H](C3)O4)c3cnn(C4CCC5(CC4)OCCO5)c3n2)cc1 | active |
| Cc1noc(C)c1NC(=O)Nc1ccc2c(c1)C(=O)N([C@@H](C)CO)C[C@H](C)[C@H](CN(C)C(=O)Nc1ccc(C(F)(F)F)cc1)O2 | inactive |
| C[C@@H]1CCCCO[C@H](CN(C)C(=O)NC2CCCCC2)[C@H](C)CN([C@H](C)CO)C(=O)c2cc(NC(=O)Nc3ccc(C(F)(F)F)cc3)ccc2O1 | active |
| C=CCC[C@@H](Cc1ccc(F)cc1)C(=O)OC[C@H]1CCCN1C(=O)[C@H](CC=C)CC(=O)N(CCO)Cc1ccccc1 | inactive |
| C[C@@H]1CN([C@@H](C)CO)S(=O)(=O)c2ccc(C#CCC3CCCC3)cc2O[C@@H]1CN(C)C(=O)CN(C)C | inactive |
| C[C@H](CO)N1C[C@H](C)[C@H](CN(C)C(=O)C2CCCCC2)Oc2cc(C#Cc3ccncc3)ccc2S1(=O)=O | inactive |
| C[C@H](CO)N1C[C@H](C)[C@H](CN(C)Cc2ccc(C(F)(F)F)cc2)Oc2ccc(NC(=O)Cn3cnnn3)cc2CC1=O | inactive |
| COCCOC(=O)N1C(=O)[C@@]2(c3cc(C#Cc4ccc(OC)cc4)ccc31)[C@H](c1ccc(OCCO)cc1)N1[C@H](c3ccccc3)[C@H](c3ccccc3)OC(=O)[C@H]1[C@@H]2C(N)=O | inactive |
| COc1ccc(CNC(=O)C[C@H]2C[C@H]3c4cc(NC(=O)NC5CCCC5)ccc4O[C@H]3[C@@H](CO)O2)cc1 | inactive |
| OC[C@H]1O[C@@H](S[C@@H]2O[C@H](CO)[C@H](O)[C@H](n3cc(-c4cccc(F)c4)nn3)[C@H]2O)[C@H](O)[C@@H](n2cc(-c3cccc(F)c3)nn2)[C@H]1O | inactive |

| Compound | cytotoxicity call |
| --- | --- |
| C[C@@H]1CN([C@@H](C)CO)C(=O)c2cc(NC(=O)Cn3cnnn3)ccc2O[C@@H]1CN(C)S(=O)(=O)c1ccccc1 | inactive |
| CCOC(=O)C1=CC(OC(CC)CC)C(NC(C)=O)C(N)C1.O=P(O)(O)O (stereo not given) | inactive |
| COc1ccc(NC(=O)Nc2ccc3c(c2)CC(=O)N([C@@H](C)CO)C[C@H](C)[C@H](CN(C)C(=O)Nc2cccc4ccccc24)O3)cc1 | inactive |
| C[C@H](CO)N1C[C@H](C)[C@H](CN(C)C(=O)NC2CCCCC2)Oc2ccc(NS(C)(=O)=O)cc2CC1=O | inactive |
| COc1ccc(NC(=O)Nc2ccc3c(c2)CC(=O)N([C@@H](C)CO)C[C@@H](C)[C@H](CN(C)CC2CCCCC2)O3)cc1 | inactive |
| C[C@@H]1CN([C@@H](C)CO)C(=O)Cc2cc(NC(=O)Nc3ccccc3)ccc2O[C@H]1CN(C)Cc1ccc(Oc2ccccc2)cc1 | inactive |
| C[C@@H]1CN([C@H](C)CO)C(=O)c2cc(NC(=O)Nc3cccc4ccccc34)ccc2O[C@@H](C)CCCCO[C@@H]1CN(C)C(=O)C1CCCCC1 | inactive |
| C[C@H]1CN([C@@H](C)CO)C(=O)c2cc(NC(=O)Nc3ccc(C(F)(F)F)cc3)ccc2O[C@H]1CN(C)Cc1ccccc1 | active |
| C[C@@H]1CCCCO[C@H](CN(C)Cc2ccc(C(F)(F)F)cc2)[C@H](C)CN([C@H](C)CO)C(=O)c2cc(NC(=O)Nc3ccc(C(F)(F)F)cc3)ccc2O1 | active |
| C[C@@H]1CN([C@H](C)CO)C(=O)c2cc(NS(=O)(=O)c3ccc(Cl)cc3)ccc2O[C@@H](C)CCCCO[C@@H]1CN(C)Cc1ccc(C(=O)O)cc1 | inactive |
| C[C@@H]1CN([C@@H](C)CO)C(=O)c2cc(NC(=O)NC3CCCCC3)ccc2O[C@@H](C)CCCCO[C@H]1CN(C)C(=O)c1ccncc1 | inactive |
| COc1ccc2cc(C(C)C(=O)O)ccc2c1 (stereo not given) | inactive |
| CS(=O)(=O)N1[C@@H]2c3ccc(-c4ccc(F)cc4)c(=O)n3C[C@@H]2[C@@H](CO)[C@@H]1C(=O)O | inactive |
| Cc1ccccc1-c1ccc2c(c1)O[C@@H](CN(C)C(=O)Nc1ccc(C(F)(F)F)cc1)[C@@H](C)CN([C@@H](C)CO)S2(=O)=O | active |
| COc1ccc(S(=O)(=O)N(C)C[C@@H]2Oc3ccc(NC(=O)c4ccncc4)cc3C(=O)N([C@@H](C)CO)C[C@H]2C)cc1 | inactive |
| Cc1noc(C)c1NC(=O)Nc1ccc2c(c1)CC(=O)N([C@H](C)CO)C[C@H](C)[C@H](CN(C)C(=O)NC(C)C)O2 | inactive |
| C[C@@H]1CN([C@H](C)CO)C(=O)c2cccc(NC(=O)Nc3ccc(C(F)(F)F)cc3)c2O[C@H]1CN(C)Cc1ccc2c(c1)OCO2 | inactive |
